Shown are actives, neighbours in structure and some others; about 2.8% of the full set was active somewhere.
CDK5 inh – CDK5/p35 (human) kinase inhibition; hit rate 0.01% among 330,000; Q00535+Q15078; Recombinant CDK5/p35, ADP-Glo luminescence, 60 min; inhibition, % at 10 µM;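 active means highest replicate inhibition of at least 50% and at least 75% of replicates reaching 50%; inconclusive means only one of the two criteria met; inactive means both criteria failed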
SIRT5 block – sirtuin-5 (human) deacylase inhibition | Purified SirT5, succinyl-peptide AMC, trypsin-coupled fluorescence | Q9NXA8 | hit rate 1.1% among 330,000 | AID 652115 | inhibition, % at 15 µM; in the data active means inhibition above about 15%; inconclusive means no clear call, values can overlap the other calls
Target sequence (Q9NXA8 whole entry, looked up): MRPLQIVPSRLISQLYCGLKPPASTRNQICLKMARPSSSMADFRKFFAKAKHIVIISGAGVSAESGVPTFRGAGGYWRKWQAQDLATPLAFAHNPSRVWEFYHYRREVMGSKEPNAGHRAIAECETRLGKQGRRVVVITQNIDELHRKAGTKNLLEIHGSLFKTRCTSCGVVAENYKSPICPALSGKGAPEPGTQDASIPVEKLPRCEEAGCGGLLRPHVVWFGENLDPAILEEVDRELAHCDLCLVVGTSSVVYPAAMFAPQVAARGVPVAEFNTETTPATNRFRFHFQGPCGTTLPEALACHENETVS
dFosB activator – enhances mouse delta FosB homodimer DNA binding | purified delta FosB, TAMRA-CDK5 oligo fluorescence polarization; percent of positive-control signal above neutral wells | hit rate 0.99% among 340,000 | activation, % at 25 µM | P13346;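 active means mean activation above about 17%, with every replicate also reaching it, limit read from the data, passing the limit was not always enough; inconclusive means only one of the two conditions met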
Target sequence (P13346 whole entry, looked up): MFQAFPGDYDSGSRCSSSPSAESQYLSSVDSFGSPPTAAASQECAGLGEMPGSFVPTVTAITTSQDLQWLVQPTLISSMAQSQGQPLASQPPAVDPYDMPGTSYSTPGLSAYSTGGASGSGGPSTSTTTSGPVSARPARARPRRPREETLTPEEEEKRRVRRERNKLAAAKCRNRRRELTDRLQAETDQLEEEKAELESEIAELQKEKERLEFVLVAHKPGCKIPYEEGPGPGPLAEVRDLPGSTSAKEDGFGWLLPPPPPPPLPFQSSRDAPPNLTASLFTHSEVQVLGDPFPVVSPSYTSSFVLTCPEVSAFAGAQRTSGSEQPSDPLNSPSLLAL
PvdQ acylase – P. aeruginosa PvdQ acylase inhibition; purified PvdQ acylase, fluorescence plate reader; inhibition, % at 10 µM; hit rate 0.063% among 340,000; AID 488965; in the data active means inhibition above about 30%, passing the limit was not always enough; inconclusive means no clear call, values can overlap the other calls
PglD inh – blocks C. jejuni PglD acetyltransferase activity. purified PglD enzyme, DTNB colorimetric CoA detection. hit rate 0.098% among 360,000. inhibition, % at 12.5 µM; in the data active means inhibition above about 16%, passing the limit was not always enough; inconclusive means no clear call, values can overlap the other calls
FGF22 binding – shifts melting point of recombinant human FGF22. Q9HCT0. recombinant FGF22 thermal shift, SYPRO orange fluorescence; percent of sucrose octasulfate shift, DMSO zero. activity (Tm shift, normalised), % at 9.99 µM. hit rate 1.5% among 340,000. AID 651658;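 active means mean Tm shift, scaled 0 neutral to 100 positive control, at about 1.3% or above, every replicate too, limit read from the data; inconclusive means no clear call, values can overlap the other calls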
Each line names hits and unclear results; the compound was inactive in the other large screens; ! = not active in a repeat.

Cc1nc(-c2ccc(C(=O)Nc3ccc(F)cc3)cc2)cs1	FGF22 binding 43 (no result: PglD inh)
CCOc1ccc(-c2cnc3ccccc3n2)cc1	PvdQ acylase 89.7
O=C(c1ccc2c(c1)OCO2)N1CC(=O)N2[C@H](CO)[C@H](c3ccc(C#CCC4CCCC4)cc3)[C@@H]2C1	SIRT5 block 26 (no result: CDK5 inh, dFosB activator, PvdQ acylase, PglD inh)
O=[N+]([O-])c1cccc(S(=O)(=O)N2CCN(S(=O)(=O)N3CCOCC3)CC2)c1	SIRT5 block 16.1
O=C1NC(=S)SC1=Cc1ccccc1C(=O)O	FGF22 binding 1.6 (no result: CDK5 inh, SIRT5 block, dFosB activator, PvdQ acylase)
COc1cccc(NC(=O)N[C@@H]2CC[C@@H](CC(=O)NCc3ccccn3)O[C@@H]2CO)c1	none (no result: CDK5 inh, dFosB activator, PvdQ acylase)
CCOc1cc(CNCC(C)C)cc(Cl)c1OCc1ccccc1	FGF22 binding 44 (no result: PglD inh)
COc1cccc(C2c3[nH]c4ccccc4c3CCN2C(=O)c2ccccc2F)c1OC (configuration not stated)	none
CCS(=O)(=O)N1CC2(CN(Cc3cccc(Cl)c3)[C@H](CO)c3c2c2ccc(OC)cc2n3C)C1	SIRT5 block 26 (no result: CDK5 inh, dFosB activator, PvdQ acylase, PglD inh)
O=C(NC1CCCCC1)N[C@H]1CC[C@@H](CC(=O)N2CCOCC2)O[C@H]1CO	none (no result: CDK5 inh, dFosB activator, PvdQ acylase)
NC(N)=NC(N)=Nc1ccc2ccccc2c1	FGF22 binding 43.9
COc1ccc(NC(=O)Nc2ccc3c(c2)C(=O)N([C@H](C)CO)C[C@H](C)[C@H](CN(C)Cc2ccncc2)O3)cc1	none (no result: CDK5 inh, dFosB activator, PvdQ acylase)
COc1cc(C(=O)c2ccccc2Cl)c([N+](=O)[O-])cc1OC	FGF22 binding 44
CC(C)CC#Cc1ccc2c(c1)O[C@@H](CN(C)C(=O)C1CCCCC1)[C@H](C)CN([C@H](C)CO)S2(=O)=O	SIRT5 block 19 (no result: CDK5 inh, dFosB activator, PvdQ acylase)
COC(=O)c1c(N2C(=O)Nc3ccccc3N2O)sc(C)c1C	FGF22 binding 43.2
Cc1ccc(S(=O)(=O)N(C)C[C@@H]2OCCCC[C@H](C)Oc3ccc(NS(=O)(=O)c4ccccc4)cc3C(=O)N([C@H](C)CO)C[C@H]2C)cc1	SIRT5 block 18 (no result: CDK5 inh, dFosB activator, PvdQ acylase)
CCc1ccc(Nc2ccc(C(N)=O)cc2[N+](=O)[O-])cc1	FGF22 binding 43.8 (no result: PglD inh)
Cc1ccc(-c2ccc3c(c2)O[C@H](CN(C)Cc2cccnc2)[C@H](C)CN([C@@H](C)CO)S3(=O)=O)cc1	SIRT5 block 15 (no result: CDK5 inh, dFosB activator, PvdQ acylase)
CC(C)NC(=O)N[C@@H]1CC[C@H](CCNC(=O)C2CCC2)O[C@H]1CO	none (no result: CDK5 inh, dFosB activator, PvdQ acylase)
C[C@H](CO)N1C[C@H](C)[C@H](CN(C)Cc2ccc(Cl)c(Cl)c2)Oc2c(NC(=O)c3nc4ccccc4s3)cccc2C1=O	none (no result: CDK5 inh, dFosB activator, PvdQ acylase)
CC(C)CC#Cc1ccc2c(c1)O[C@@H](CN(C)C(=O)Cc1cccnc1)[C@H](C)CN([C@@H](C)CO)S2(=O)=O	none (no result: CDK5 inh, dFosB activator, PvdQ acylase)
COCC#Cc1cnc2c(c1)C(=O)N([C@@H](C)CO)C[C@H](C)[C@@H](CN(C)C(=O)C1CCC1)O2	PglD inh 20.2 (no result: CDK5 inh, dFosB activator, PvdQ acylase)
O=C(CSc1ccccc1C(=O)O)NCc1ccccc1	SIRT5 block 15 (no result: PglD inh)
OCc1ccccc1-c1cnc2cccnn12	FGF22 binding 55 (no result: CDK5 inh, SIRT5 block, dFosB activator, PvdQ acylase)
CN1CCN(C(=O)C[C@H]2CC[C@@H](NC(=O)Nc3ccccc3F)[C@@H](CO)O2)CC1	none (no result: CDK5 inh, dFosB activator, PvdQ acylase)
C[C@H]1CN([C@@H](C)CO)S(=O)(=O)c2ccc(-c3cccc(C#N)c3)cc2O[C@@H]1CN(C)C(=O)c1ccncc1	none (no result: CDK5 inh, dFosB activator, PvdQ acylase)
C[C@H](CO)N1C[C@H](C)[C@@H](CN(C)C(=O)Nc2ccc(C(F)(F)F)cc2)Oc2ccc(NC(=O)Nc3ccccc3)cc2C1=O	FGF22 binding 19!
O=C(O)CN1C(=O)/C(=C2\SC(=S)N(C(Cc3ccccc3)C(=O)O)C2=O)c2ccccc21 (configuration not stated)	SIRT5 block 17
CC(C)OC(=O)c1cccc(C(=O)O)n1	SIRT5 block 19 (no result: FGF22 binding)
C[C@@H]1CCCCO[C@@H](CN(C)C(=O)Nc2ccc(C(F)(F)F)cc2)[C@H](C)CN([C@H](C)CO)C(=O)c2cc(NC(=O)Nc3ccccc3)ccc2O1	none (no result: CDK5 inh, dFosB activator, PvdQ acylase)
Cc1nc2c(C)c(C)c(C)c(C)c2nc1C	none (no result: CDK5 inh, dFosB activator, PvdQ acylase)
C=CCOc1ccc(C[C@H](N)C(=O)NC[C@H]2O[C@@H](n3cc(C)c(=O)[nH]c3=O)C[C@@H]2O)cc1	none (no result: CDK5 inh, dFosB activator, PvdQ acylase)
O=C(CCSc1ccccc1)NCCSCc1ccccc1	none (no result: PglD inh)
COc1cc(/C=C2\SC(=O)N(CC(=O)Nc3ccc(C)cc3)C2=O)cc(Cl)c1OCC(=O)O	none (no result: FGF22 binding)
C[C@@H]1CN([C@@H](C)CO)C(=O)Cc2cc(NS(=O)(=O)c3cccs3)ccc2O[C@@H]1CN(C)Cc1ccncc1	none (no result: CDK5 inh, SIRT5 block, dFosB activator, PvdQ acylase)
CCOc1cc(CN2CCN(CCc3ccccc3)C(CCO)C2)ccc1OC (configuration not stated)	none (no result: PglD inh)
COc1ccc2c3c([nH]c2c1)[C@H](CO)N(C(C)=O)CC31CCN(S(=O)(=O)c2cccs2)CC1	none (no result: CDK5 inh, SIRT5 block, dFosB activator, PvdQ acylase, PglD inh)
O=C(C[C@H]1C=C[C@H](NC(=O)c2cccc(F)c2)[C@H](CO)O1)NCCN1CCCC1	none (no result: CDK5 inh, dFosB activator, PvdQ acylase)
Cc1ccc(S(=O)(=O)N[C@@H]2CC[C@H](CCNC(=O)CN3CCOCC3)O[C@H]2CO)cc1	none (no result: CDK5 inh, dFosB activator, PvdQ acylase)
C[C@@H]1CN([C@@H](C)CO)C(=O)c2cccc(NC(=O)Nc3ccc(C(F)(F)F)cc3)c2O[C@@H]1CN(C)Cc1ccc(-c2ccccc2)cc1	none (no result: CDK5 inh, dFosB activator, PvdQ acylase)

High-throughput results (PubChem BioAssay)
